Results from ChEMBL document CHEMBL3433997, “St. Jude Leishmania screening dataset” (2016).

What follows are molecules tested against Solute carrier family 2, facilitated glucose transporter member 1 (Homo sapiens) (UniProt P11166) (assay: ST_JUDE_LEISH: Cytotoxicity at 2uM final concentration against transgenic Leishmania Mexicana promastigotes LmGLUT1 that are glucose transport deficient and complemented with the human glucose transporter GLUT1. Activity is measured by DNA content using SYBR green in vitro).
Type: functional

Sequence of Solute carrier family 2, facilitated glucose transporter member 1 (Homo sapiens) (P11166 whole entry): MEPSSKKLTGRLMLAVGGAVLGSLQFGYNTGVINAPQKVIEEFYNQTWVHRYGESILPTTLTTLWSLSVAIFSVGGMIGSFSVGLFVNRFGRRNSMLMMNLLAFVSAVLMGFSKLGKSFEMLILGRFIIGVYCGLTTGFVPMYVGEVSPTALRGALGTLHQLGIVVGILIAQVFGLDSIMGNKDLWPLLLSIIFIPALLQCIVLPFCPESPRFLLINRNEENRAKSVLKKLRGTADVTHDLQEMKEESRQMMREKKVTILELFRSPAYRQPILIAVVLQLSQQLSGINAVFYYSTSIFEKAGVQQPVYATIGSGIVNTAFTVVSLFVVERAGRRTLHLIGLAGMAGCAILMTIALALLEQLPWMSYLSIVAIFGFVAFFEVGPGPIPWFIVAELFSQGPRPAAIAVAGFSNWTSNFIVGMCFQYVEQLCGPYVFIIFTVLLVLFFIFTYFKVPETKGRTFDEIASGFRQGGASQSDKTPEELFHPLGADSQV

Point of comparison: `CC(=O)Nc1ccc(C(=O)Nc2ccc(-c3csc(-c4nc5ccccc5[nH]4)c3)cc2)cn1`, inhibition 1.44%. Against it:
- CC1(C)N=C(N)N=C(N)N1c1ccc(I)cc1 — higher, 5.79%
- N#Cc1ccc(-c2ccc(C(=O)NCCCCN3CCC(c4cn(CCCO)c5ccccc45)CC3)cc2)cc1 — higher, 2%
- C=CCn1c(SCC(=O)Nc2cc(Cl)ccc2Cl)nc2sc(C)cc2c1=O — higher, 1.86%
- Cc1nnc2c(NC(=O)NC3CCCC3)cc3cc(-c4ccc(CN5CCN(C)CC5)cc4)ccc3n12 — higher, 7.2%
- CN(C)[C@@H]1C(O)=C(C(N)=O)C(=O)[C@@]2(O)C(O)=C3C(=O)c4c(O)ccc(C#Cc5ccccn5)c4C[C@H]3C[C@@H]12 — higher, 1.83%
- Cc1ncc([N+](=O)[O-])n1CCOC(=O)NC(NCC1COc2ccccc2O1)C(Cl)(Cl)Cl (stereo not given) — higher, 2.63%
- CCN1CCN(c2cc(C)c3cc(NC(=O)c4ccc(N(CC)CC)cc4)ccc3n2)CC1 — lower, -0.29%
- Nc1ccc(-c2nc3cc(Oc4ccc5[nH]c(-c6ccc(N)cc6)nc5c4)ccc3[nH]2)cc1 — lower, -3.07%
- Cc1nc(C)c(-c2ccc(C(=O)c3ccccc3)cc2)c(O)c1Br — higher, 5.44%
- CC1CN(Cc2ccc(-c3ccc(-c4nc5ccccc5[nH]4)cc3)cc2)CC(C)O1 (stereo not given) — higher, 6.34%
- O=C(N[C@H]1CCN(Cc2ccc(OC3CCN(Cc4ccccc4)CC3)c(Br)c2)C1)c1ccc(Cl)c(Cl)c1 — lower, -0.92%
- COc1cccc(NC(=O)Nc2ccc(Nc3nc(C)cc(N4CCCC4)n3)cc2)c1 — higher, 1.91%
- CC(C)c1ccc(NC(=O)Nc2ccc(CCNCCCc3ccccc3)cc2)cc1 — lower, 0.62%
- COc1ccc2[nH]ccc(=NN=Cc3ccc(N(C)C)cc3)c2c1 — higher, 2.69%
- Cc1cccnc1CNc1nccc2c(C)c(C)[nH]c12 — higher, 2.2%
- Cc1cccc2nc(-c3ccc(-c4ccc(CN5CCN(c6ccncc6)CC5)cc4)cc3)[nH]c12 — higher, 33.3%
- N#Cc1ccc(N/C(=N\c2ccc(-c3ccccc3)cc2)NC2CCCc3ccccc32)c(O)c1 (stereo not given) — lower, -1.53%
- COc1cccc(CNC[C@@H](O)[C@H](Cc2ccccc2)NC(=O)c2cc(C(C)C)cc(N3CCCC3=O)c2)c1 — lower, -1.08%
- CO/C(=C\C=C\c1cc2cc(Cl)c(Cl)cc2[nH]1)C(=O)NCCCN1CCN(c2ccncc2)CC1 — higher, 4.85%
- COc1ccccc1CCNc1nccc(N[C@@H](Cc2ccccc2)C(=O)NCc2cccs2)n1 — higher, 1.78%
- O=C(N[C@@H](Cc1ccccc1)[C@H](O)CNC1CCc2ccccc2C1)c1cc(C2CCCC2)cc(N2CCCC2=O)c1 (stereo not given in full) — lower, -3.59%
- O=C(Nc1ccc([N+](=O)[O-])cc1)c1nn(-c2ccccc2)cc1/N=C/c1cccc(O)c1 — lower, -0.62%
- O=c1cc(NCCCNCc2scc3c(Cl)cc(C(F)(F)F)nc23)[nH]c2ccccc12 — higher, 2.13%
- O=C(N[C@@H](CC1CCCCC1)C(=O)NCCc1ccc(Cl)c(Cl)c1)c1ccc(O)c(-c2ccc(Cl)c(Cl)c2)c1 — lower, 0.23%
- O=C(/C=C/c1ccc(Cl)c(Cl)c1)NCCCCCN1CCC(NC(=O)c2ccc([N+](=O)[O-])cc2)CC1 — higher, 12.2%
- C=C[C@H]1CN(CCCCCCC)CC[C@H]1CC(=O)Nc1cnnc2ccc(OC)cc12 — higher, 1.79%
- CCCN(CCC)C(C)CCC(C)Nc1c2ccc(Cl)cc2nc2ccc(OC)cc12 (stereo not given) — higher, 1.91%
- O=[N+]([O-])c1ccc(Nc2nc(NCc3ccccc3)nc(N/N=C/c3ccccc3[N+](=O)[O-])n2)cc1 — higher, 2.21%
- O=C(NCCOc1ccccc1)[C@H](Cc1ccccc1)Nc1ccnc(NCC2CCCCC2)n1 — higher, 2.23%
- CCc1cc2c3c(N)nc(N)nc3ccc2n1C(C)CC (stereo not given) — higher, 85.2%
- c1ccc(-c2cc3cccc(-c4nc5cnccc5[nH]4)c3o2)cc1 — higher, 10.8%
- CC(=O)Nc1cccc(CN(Cc2ccc(-c3ccc(CNCc4cccnc4)cn3)cc2)C(=O)Cc2cccnc2)c1 — higher, 14.6%
- C=CCOC(=O)N1CCC(CNCc2ccc(-c3ccc(-c4nc5cc(C(F)(F)F)ccc5[nH]4)cc3)cc2)C1 (stereo not given) — higher, 3.5%
- CC(=O)Nc1nc(C(=O)Nc2ccc(-c3ccc(-c4nc5ccccc5[nH]4)cc3)cc2)cs1 — higher, 4.03%
- CC(=O)Nc1ccc(CN(Cc2cccc(OC(C)(C)C)c2)Cc2ccc3c(c2)OCCO3)cc1 — higher, 4.55%
- CCc1nc2nc(C)cc(Nc3ccc(F)c(Cl)c3)n2n1 — lower, -2.16%
- CCOc1cc(C(=O)NCc2ccc(Cl)c(Cl)c2)ccc1-c1nc2cc(Cl)ccc2[nH]1 — lower, -0.85%
- O=C(/C=C/c1ccc(Cl)c(Cl)c1)NCCCCCN1CCC(NC(=O)Nc2ccc(Cl)cc2Cl)CC1 — lower, -0.07%
- CCCN(CCC)CCCNc1ccc(C(=O)Nc2ccc(OCC)cc2)cc1[N+](=O)[O-] — higher, 32.8%
